Data reported in PubChem BioAssay AID1671190 (National Center for Advancing Translational Sciences (NCATS), 2021).
“And” between values parts separate entries of the source, which are not always exact repeats. Identical values can stand only once. Out of some 580,000 compounds screened, about 6,100 (1.1%) were called active. Not shown: some 15% with an inconclusive outcome. The call rests on the fitted dose curve; in most records, active means well fitted inhibition curve with a large enough effect; inconclusive means small, poorly fitted or top-dose-only effect, or another doubt; inactive means no such curve, though single readings can be large or run the other way. Only a selection was taken, and actives are over-represented in it overall.

molecular target: Polyunsaturated fatty acid lipoxygenase ALOX12 (Homo sapiens) (UniProt P18054); test: Primary qHTS assay for inhibitors of human arachidonate 12S-lipoxygenase (ALOX12): Round 2; conditions: purified 12hLO, xylenol orange hydroperoxide absorbance; series mostly up to 108 µM; activity change, negative = inhibition: at the top concentration
Sequence (P18054 whole entry, looked up): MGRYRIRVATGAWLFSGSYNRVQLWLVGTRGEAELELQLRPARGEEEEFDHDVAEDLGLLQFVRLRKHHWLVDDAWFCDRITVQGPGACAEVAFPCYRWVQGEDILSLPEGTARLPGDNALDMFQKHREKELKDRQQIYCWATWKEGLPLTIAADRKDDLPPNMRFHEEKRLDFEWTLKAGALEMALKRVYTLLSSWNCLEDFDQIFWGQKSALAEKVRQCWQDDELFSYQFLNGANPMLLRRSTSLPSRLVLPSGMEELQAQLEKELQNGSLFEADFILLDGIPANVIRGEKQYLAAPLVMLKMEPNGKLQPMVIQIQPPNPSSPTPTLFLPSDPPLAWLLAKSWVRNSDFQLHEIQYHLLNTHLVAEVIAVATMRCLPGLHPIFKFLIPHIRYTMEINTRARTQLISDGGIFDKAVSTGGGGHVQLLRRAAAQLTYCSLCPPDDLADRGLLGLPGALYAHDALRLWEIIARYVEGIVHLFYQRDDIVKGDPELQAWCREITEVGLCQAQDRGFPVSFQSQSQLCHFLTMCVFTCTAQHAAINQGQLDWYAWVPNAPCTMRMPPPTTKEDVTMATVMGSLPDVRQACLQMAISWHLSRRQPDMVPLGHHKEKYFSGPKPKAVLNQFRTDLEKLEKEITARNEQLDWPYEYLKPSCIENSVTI
Method in brief: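 Purified human 12hLO (150 nM final) in 25 mM Hepes, 0.01% Triton X-100, pH 7.0 was preincubated 15 min at room temperature with compound. Then 40 uM arachidonic acid was added, 30 min. Hydroperoxide was read by Fe-XO absorbance ratio 573/405 nm.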
On the % scale 0 is the no-effect control and ±100 the full control effect; potency means the concentration at half of the fitted maximal effect.

Compound	Potency	activity change, negative = inhibition
CCOC(=O)N1CCN(C(=S)Nc2ccc(C)cc2C)CC1		0.181% (inactive)
CCc1nn2c(=O)cc(CNc3cccc(C(=O)NC4CC4)c3)nc2s1	10 µM (active)	
CNC(=O)[C@@H](Cc1ccccc1)N1CCC[C@H]1C(=O)N1CCC1	22.4 µM (active)	
COc1ccc(OC)c(CNC(=O)c2cc3c(s2)-c2c(C)cccc2OC3)c1		-1.33% (inactive)
Cc1ccc(S(=O)(=O)C(C#N)c2nc3ccccc3nc2N2CCCC2)cc1C (centres undefined)		0.581% (inactive)
COc1ccc(C2C(=O)N(C3CCCCCC3)CC(=O)N2CCc2ccc(Cl)cc2)cc1OC (centres undefined)		-25.5% (inactive)
O=C(Cc1cccc(F)c1)NC1CCC(c2ccccc2)CC1 (centres undefined)		21.6% (inactive)
Cc1cccnc1CN(C(=O)c1cc(COc2ccccc2)[nH]n1)C(C)C		42.5% (inactive)
CCN(CC)CCNc1ncnc2c1cnn2-c1cc(Cl)ccc1C		-27.4% (inactive)
CN(CC(=O)Nc1ccc(Cl)cc1)C(=O)c1ccc(COc2ccccc2)cc1		-58.7% (inactive)
COc1cc(/C=C2/NC(=O)NC2=O)ccc1OCc1ccccc1F		4.85% (inactive)
N#Cc1ccc(CN2C[C@@H]3C[C@H]2C(=O)Nc2ccccc2O3)cc1		11.6% [at 176 µM] (inactive)
C=CCn1c(-n2nc(CC)cc2CC)nc2c1c(=O)n(C)c(=O)n2C		-0.9% (inactive)
Cc1ccc(NC(=O)CN(C)C(=O)c2nn(-c3ccccc3)c3c2CCC3)cc1		20.1% (inactive)
N#Cc1cccc(CN2CCC(c3ccnn3CCO)CC2)c1		2.21% (inactive)
Cc1nn(-c2ccc(C(C)C)cc2)c(C)c1[C@@H]1C=C[C@@H](NC(=O)CC2(CC(=O)O)CCCC2)C1		9.29% (inactive)
Cc1scc(C(=O)NNC(=S)NCC(C)C)c1C		-23.5% (inactive)
Nc1nc2c(s1)C(c1ccccc1)CC(=O)N2 (centres undefined)	22.4 µM (active)	
COc1ccc(NC(=O)c2nn(C)c(=O)c3ccccc23)cc1OC(F)F		11.9% (inactive)
Cc1[nH]n(C)c(=O)c1N=Nc1ccc(S(C)(=O)=O)cc1	6.31 µM (active)	
Cc1ccc(C(N)=O)c(OCc2coc(-c3ccccc3)n2)c1		-0.951% (inactive)
O=C(CSc1ncnc2sccc12)c1ccc2c(c1)OCCCO2		11.2% (inactive)
CCCOc1ccc(-c2nc(C#N)c(N3CCN(C(=O)c4ccco4)CC3)o2)cc1		-45.2% (inactive)
CCc1nn2c(=O)cc(CNc3cc(F)ccc3F)nc2s1		-18.2% (inactive)
CCCCS(=O)(=O)CCCCCO		25.2% (inactive)
CC(C)CCN1CC2(CCCN(C(=O)c3ccn(C)c(=O)c3)C2)CCC1=O (centres undefined)		-3.41% (inactive)

Compound	Potency	activity change, negative = inhibition
O=C(O)c1cccc(-c2ccccn2)c1		6.18% [at 12.5 µM] (inactive) and -0.515% [at 12.5 µM] (inactive)
COc1ccc(OC)c(NC(=O)/C=C/c2ccc(C)o2)c1		-4.21% (inactive)
O=C(Nc1ccc(Cl)nc1)c1ccc2cc[nH]c2n1		5.64% [at 12.5 µM] (inactive) and 1.76% [at 12.5 µM] (inactive)
CCC(C)NC(=S)Nc1ccc(C)cc1 (centres undefined)		-52.6% (inactive)
CC1CCCCN1C(C)CNC(=S)Nc1ccc(F)cc1F (centres undefined)		-8.73% (inactive)
CCCCCCCOc1ccc(C(=O)Oc2cncc(Cl)c2)cc1		11.3% (inactive)
NC(=O)C1CCN(C(=O)c2ccc3c(=O)n(Cc4cccc(Br)c4)c(=S)[nH]c3c2)CC1	44.7 µM (active)	
Cc1oc(-c2ccccc2)nc1CC(=O)N(C)CC(=O)Nc1cccc2ccccc12		-14.7% (inactive)
CC(C)(C)CC(C)(C)NCc1ccco1		-13.7% (inactive)
Cc1nc2sc(C(=O)OCC(=O)Nc3cccc(C(F)(F)F)c3)c(C)c2c(=O)[nH]1		-13.1% (inactive)
Cc1nn2c(c1-c1ccnn1C(C)C)N(C(=O)c1ccc(Oc3ccccc3)cc1)CCC2		51.4% (inactive)
Cc1noc(C)c1C(=O)N1CCCC2(Cc3ccccc3CN2C(=O)C2CCCC2)C1 (centres undefined)		2.72% [at 12.5 µM] (inactive)
Cc1ccc(-c2c3c(=O)n(C)c(=O)n(C)c3cn2-n2cnnc2)cc1		209% (inactive)
O=C(/C=C/c1cc2cc(Cl)ccc2o1)NC1CCCC1		-6.52% (inactive)
Cc1ccc(CN2CCC3(Cc4ccccc4CNC3=O)C2)cc1 (centres undefined)	28.2 µM (active)	
Cc1[nH]c2ccccc2c1/C=N/c1sc2c(c1C#N)CCC(C)C2 (centres undefined)	22.4 µM (active)	
Cc1nc(C)c(C(=O)N2CCCC(C(=O)NCc3ccccc3)CCNC(=O)CC2)s1 (centres undefined)		-1.73% (inactive)
CCOc1ccccc1N1CCN(c2nc(-c3cccnc3)nc3ccccc23)CC1		3.11% (inactive)
CCN(CC)CCCCNc1ncc2c(n1)N(C)C(=O)N(c1c(Cl)c(OC)cc(OC)c1Cl)C2	34.3 µM (active)	
COC(=O)C1=C(O)/C(=C/c2ccc(OCC(=O)Nc3ccccc3)cc2)N=C1C	17.8 µM (active)	
O=C(NCCCN1CCN(Cc2ccccc2)CC1)c1ccccc1C(F)(F)F		16.1% (inactive)
CCc1ccc(-c2nc(SCc3ncc(-c4ccccc4)o3)n[nH]2)cc1		-7.84% (inactive)
C=CCOc1cccc(C2C(C(=O)c3ccc(C)o3)=C(O)C(=O)N2c2nnc(C)s2)c1 (centres undefined)	39.8 µM (active)	
Cc1cc(C)cc(-n2ccnc2SCC(=O)Nc2nc3ccccc3s2)c1		-4.72% (inactive)
COc1cccc(CN2Cc3cc(NC(=O)Cc4cccs4)ccc3OC(C)C2=O)c1OC (centres undefined)		-4.41% (inactive)
CSc1nc(-c2cccs2)cc(C(F)(F)F)n1		-24.3% (inactive)

Compound	Potency	activity change, negative = inhibition
Cc1cccc(N2CCN(c3ccc(C(=O)O)cc3NC(=O)c3ccccc3F)CC2C)c1 (centres undefined)	50.1 µM (active)	
O=C(Nc1ccccc1Br)c1nc2ccccc2nc1N1CCOCC1		23.4% (inactive)
CC(O)CNCCOc1cccc(Oc2ccccc2)c1 (centres undefined)		-17.6% (inactive)
CC(C)Oc1ccc(C(=O)NC(C)(C)CO)cc1		-27.6% (inactive)
Cc1ccc(S(=O)(=O)N2CCN(Cc3cccc(C)c3O)CC2)cc1		365% (inactive)
CN(CC(=O)Nc1ccc(N2CCOCC2)cc1)CC(=O)Nc1ccccc1[N+](=O)[O-]		1.25% (inactive)
CC(C(=O)NC1CCS(=O)(=O)C1)N1C(=O)/C(=C/c2ccc(Cl)cc2)SC1=S (centres undefined)	35.5 µM (active)	
CCCCn1nc(C(=O)Nc2cc(Cl)ccc2C)c2ccccc2c1=O		3.35% (inactive)
CC(Sc1nc2cc(S(=O)(=O)N3CCCCC3)ccc2o1)C(=O)N1CCc2ccccc21 (centres undefined)		5.52% (inactive)
O=C(O)C(c1ccccc1)N1C(=O)/C(=C\c2ccc(-c3cccc(Cl)c3)o2)SC1=S (centres undefined)	2 µM (active)	
CN(C)S(=O)(=O)c1cccc(-c2nn(-c3ccccc3)cc2/C=C2\SC(=S)N(CC(=O)O)C2=O)c1	39.8 µM (active)	
CNC(=O)c1ccc(-c2nc(CN3CCN(C(=O)Nc4ccc(C)c(C)c4)CC3)c(C)o2)cc1		8.91% (inactive)
Cc1ccc(NS(=O)(=O)c2cccc(C(=O)N(C)C(C)c3nc4ccccc4s3)c2)cc1 (centres undefined)		-24.6% (inactive)
CC(=O)C(=Cc1ccc(-c2cccc([N+](=O)[O-])c2)o1)C(C)=O	0.631 µM (active)	
CCN(c1ccc(Cl)cc1)S(=O)(=O)c1nnc(NC(=O)c2ccco2)s1		-23.8% (inactive)
COc1ccc(CCn2c(NC3CCCCC3)nc3c2c(=O)[nH]c(=O)n3C)cc1		21.9% (inactive)
Cc1ccc(C(NC(=O)C2CCN(CCOc3ccc(Cl)cc3Cl)CC2)c2ccccn2)cc1 (centres undefined)	56.2 µM (active)	
CC(C)(C)c1ccc(C(=O)NN=C2CCCCC2)cc1		48.6% (inactive)
CC1(C)CC(=O)C2=C(C1)OC(N)=C(C#N)C2c1cccnc1 (centres undefined)		-14.4% (inactive)
CCCNC(=O)C(C)OC(=O)c1cc(=O)[nH]c2ccccc12 (centres undefined)		-59.8% (inactive)
COc1cc(OC)cc(C(=O)OCC(=O)Nc2c(C)cccc2C(C)C)c1		11% (inactive)
O=C(Cc1ccc(F)cc1)N1CCC2(CC1)NC(=O)N(c1ccccc1)N2	5.01 µM (active)	
COc1ccc(C(=O)NCCSc2ccccc2C)cc1		0% (inactive)
O=C(O)c1cc(-c2ccc3ccccc3n2)nc2ccc3ccccc3c12		2.92% (inactive)
COC(=O)Cc1cc(=O)n(-c2nc3ccccc3s2)[nH]1	6.31 µM (active)	
CC(C)Oc1ccc(NC(=O)c2ccc(Cl)cc2)cc1		11.9% (inactive)

Compound	Potency	activity change, negative = inhibition
O=C(O)CCC(=O)C(CC(=O)O)CC(=O)O		-22.1% (inactive)
COC(=O)C1CCCCN1S(=O)(=O)c1cc(Cl)ccc1Cl (centres undefined)		8.51% (inactive)
CSc1ccccc1N=Cc1ccc(Cl)c(Cl)c1		3.85% (inactive)
O=C(NCCC(=O)N1CCn2nc(C(=O)O)cc2C1)c1ccc(F)cc1		4.72% (inactive)
Cc1cccc(C)c1Nc1nc(-c2ccccc2)cs1		-68.3% (inactive)
COc1ccc(C2CC(=O)c3cnc4c(c3C2)c(=O)[nH]c(=O)n4CCC(C)C)cc1 (centres undefined)		-3.93% (inactive)
O=C(COc1ncnc2ccccc12)Nc1cc(F)ccc1F		1.32% (inactive)
CC(=O)N1CCC2(CCCN(Cc3ccccc3)C2)CC1		-19.8% [at 57.4 µM] (inactive)
O=C(CCc1ncc(-c2ccccc2)o1)Nc1nc2ccccc2s1		-24.4% (inactive)
O=[N+]([O-])/C=C/c1ccc(-c2ccccc2)o1	22.4 µM (active)	
COc1ccc(C2CC(=O)NC(SCC(=O)Nc3c(C)cccc3C)=C2C#N)cc1OC (centres undefined)		-3.6% (inactive)
O=C(NNC1CC(=O)N(c2cccc(Cl)c2)C1=O)c1cccnc1 (centres undefined)		6.21% (inactive)
NC1=C([N+](=O)[O-])C(c2ccccc2)C2=C(CCCC2=O)O1 (centres undefined)		10.4% (inactive)
CN(C)c1ccc(NC(=O)Cn2cnc3c2c(=O)n(C)c(=O)n3C)cc1		-22.3% (inactive)
CCCCCCSc1ccc([C@@H]2[C@@H]3C(=O)N(CC)C(=O)[C@@H]3[C@]3(C(=O)OC)CCCCN23)cc1OC	17.8 µM (active)	
CCc1ccc(-c2csc(NC(=O)c3nn(CC)c(=O)c4ccccc34)n2)cc1		16.7% (inactive)
O[C@H]1C[C@H](c2ccc(Cl)cc2)N(Cc2cccs2)C[C@@H]1n1cc(C2CC2)nn1	44.7 µM (active)	
CCN(CC)C(=O)[C@@H](C)C1CC[C@@]2(C)Cc3sc(N)nc3[C@@H](C)[C@@H]2[C@H]1O (some centres undefined)		48% [at 176 µM] (inactive)
O=C(COc1ccc(F)cc1Cl)Nc1ncn[nH]1		77.9% (inactive)
COc1c(CNCc2cccnc2N2CCOCC2)c(C)nn1C		-0.0455% (inactive)
Cc1ccc(C(=O)N2CCC(c3nn(-c4ccccc4)c(=O)[nH]3)CC2)cc1		4.19% (inactive)
COc1ccc(C(=O)/C(C#N)=C\c2ccccc2OC(F)F)cc1		-60.9% (inactive)
COc1ccc(CN(C(=O)CSc2nnc(-c3ccc(OC)c(OC)c3)o2)c2ccc(F)cc2)cc1		-16% (inactive)
O=C(NC(Cc1ccccc1)C(=O)O)c1cccc(C(F)(F)F)c1 (centres undefined)		-18.9% (inactive)
Cc1nc(SC(C)C(=O)Nc2cccc(C#N)c2)n(CC(C)C)c1C (centres undefined)		1.37% (inactive)
Cc1nonc1OCCNC1CCC2(CCNCC2)CC1		-26.4% (inactive)
